Growth data for 40 molecules are collected here from PubChem BioAssay (NCI).

Molecules are shown by their SMILES. This is part of a sample that, as a whole, favours compounds with a hit. Of some 83,000 tested, about 20% had one in any assay.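 The endpoint reported here, percent growth, reads 100 for growth as untreated, 0 for no net growth and -100 for all cells dead.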 A number with no mark means an inactive call. Active and inactive are the calls of the source.

This experiment concerns OVCAR-5 ovarian. The experiment is described as follows: NCI-60 one-dose screen, 48 h (100 = growth as untreated, 0 = no growth, -100 = all killed). The note with it: 10 µM unless noted. As to the method:
Growth inhibition of the OVCAR-5 human tumor cell line is measured as a screen for anti-cancer activity. Cells are grown in 96 well plates and exposed to the test compound for 48 hours. Compounds are tested at a single concentration, which is 10^-5 M for most compounds. The reported endpoint is percent growth (GI% or GIPRCNT), where numbers from 0 - 100% represent growth inhibition, and numbers from -100% - 0 represent cell death. For example, a value of 40 represents 60% growth inhibition. A value of 0 means no net growth occurred over the course of the experiment. A value of -40 indicates 40% of cells at the beginning of the experiment died by the end of the experiment. A value of -100 means all cells are dead at the end of the experiment.
NCI-60 Human Tumor Cell Lines Screen was performed using the standard one-dose NCI protocol, which is described in more detail at https://dtp.cancer.gov/discovery_development/nci-60/default.htm.
Compounds with GIPRCNT values below 10 were considered active. Activity score was based on GIPRCNT using the following formula: […]
Score is 0 for GIPRCNT values of 100 or above, 50 for GIPRCNT values of 0, and 100 for GIPRCNT values of -100.
`CC(C)[C@H]1CCC2=C3CC[C@]45OC(=O)[C@@]6(CCC(C)(C)C[C@H]64)CC[C@@]5(C)[C@]3(C)CC[C@@]21C`: the growth was 107% [100 µM]. To `O=c1[nH]cnc2c1ccn2C1OC(CO)C(O)C1O` (stereo not given) belongs 76.6%; to `C#C[C@]1(O)CC[C@H]2[C@@H]3CC=C4c5nc(Nc6ncccn6)sc5CC[C@]4(C)[C@H]3CC[C@@]21C`, 86%. With `Nc1nc(Cl)c2ncn(Cc3cc4c(cc3I)OCO4)c2n1`, the growth is 72.8%. The value for `COc1cccc(-c2[nH]c(=S)ncc2C(=O)c2ccccc2)c1` was 93.8%; that for `O=C(Nc1ccc(Cl)c(C(F)(F)F)c1)Nc1ccc(-c2cccnc2)cc1N1CCC(CO)CC1` was 39.4%; that for `NC(=O)CC1C=CCC1` (stereo not given) was 96.7%. As to `COC(=O)c1c(C)[nH]c(/C=C2\N=C(c3ccc[nH]3)C=C2OC)c1C`, the growth was 0.695% (active).

As for `c1coc2occoc=2o1`, the growth is 101%.

For `CCN(CC)CCCC(C)Nc1c2ccc(C)cc2nc2ccc(OC)cc12` (stereo not given), the growth is 76.2%.

`CC1Cc2c(Cl)ncnc2N(C)c2ccc(O)cc21` (stereo not given): the growth is 102%. As for `CCOC(=O)COc1ccc2c(c1)O/C(=C\c1ccc(O)cc1)C2=O`, the growth was 102%. With `CC(C)C1=NOC(=O)C1=Cc1cn(-c2ccccc2)nc1-c1ccc(Cl)cc1`, the growth was 99.1%. Turning to `CSc1cccc([N+](=O)[O-])c1`, the growth is 101%.

As to `FC(F)(F)c1ccc2c(c1)Sc1ccccc1N2`, the growth was 98.2%.

For the molecule `CC(C)[N+](C)(C)CC(O)COc1cccc2ccccc12` (stereo not given), the growth was 94.6%. Take `CCOc1cc(/C=N\NC(=O)N/N=C/c2ccc(O)c(OCC)c2)ccc1O`: the growth was 66.8%. Consider `C[C@H]1[C@H](C)CC[C@]2(C(=O)O)CC[C@]3(C)C(=CC[C@@H]4[C@@]5(C)C/C(=C/c6ccco6)C(=O)C(C)(C)[C@@H]5CC[C@]43C)[C@H]12`, for which the growth was -48.8% [100 µM] (active). Consider `N#Cc1c(N2CCOCC2)nc(=S)[nH]c1-c1ccco1`, for which the growth is 69%. Regarding `O=S(=O)(NCCCNc1nccc(-c2c(-c3cccc(F)c3)nc3occn23)n1)c1cccc2ccccc12`, the growth is 66.7%. Take `Cc1cccc(/C=C2\N=C(c3ccccc3)N(c3ccc(S(N)(=O)=O)cc3)C2=O)c1`: the growth is 99.1%. On to `CC(C)[C@H]1COC(=O)N1[C@@H]1C(=O)N([C@@H](CCC(=O)N2CCN(C3CCCC3)CC2)C(=O)N[C@@H]2CCCc3ccccc32)[C@@H]1/C=C/c1cccc(Cl)c1`, for which the growth was 105%. In the case of `CCOc1ccccc1/C=N\Nc1ccc(S(=O)(=O)c2ccc(N/N=C/c3ccccc3OCC)cc2)cc1`, the growth is 95%. The value for `O=C(N/N=C1\c2ccccc2-c2cccc(C(=O)O)c21)c1ccc(O)cc1` was 102%; that for `CN(C)c1cc(NN=C(c2ccc(O)cc2)c2ccc(O)cc2)c([N+](=O)[O-])cc1[N+](=O)[O-]` was 98.4%; that for `CC(C)(C)OC(=O)N1C=C/C(=C\Cn2cc(-c3ccccc3)nn2)CC1` was 104%. In the case of `Cc1cccc(C[C@H](NC(=O)Nc2ccc(Cl)cc2F)C(=O)N[C@@H]2C(=O)N3C[C@H](O)C[C@H]3C(=O)N3CCCC[C@H]3C(=O)N[C@@H](C)C(=O)N3C[C@H](C)C[C@H]3C(=O)O[C@H]2C)c1`, the growth was 6.86% (active).

In the case of `COc1ccc(C2CC(c3ccc4ccccc4c3)=NN2c2nc(O)c(C3=c4cc(OC)ccc4=NC3=O)s2)cc1` (stereo not given), the growth is 0.651% (active). For the molecule `CC[C@@](C)(NC(=O)[C@H](C)NC(=O)CCNC(=O)C(C)(C)NC(=O)[C@H](C)NC(=O)[C@@H]1CCCN1C(=O)[C@@](C)(CC)NC(=O)[C@H](Cc1ccccc1)NC(=O)C1CCCN1C(=O)C(C)(C)NC(=O)C1CCCN1C(=O)C(C)(C)NC(C)=O)C(=O)NCCC(=O)N[C@@H](CC(C)C)C(=O)NC(C)(C)C(=O)NCCC(=O)N[C@@H](CC(C)C)C(=O)NC(C)(C)C(=O)NC(C)(C)C(=O)N[C@@H](CC(C)C)C(=O)NCCC(=O)NCO` (stereo not given in full), the growth was -87.6% (active). For the molecule `O=C1NC(=O)C(Cc2ccc(OCc3ccc(-c4cc(F)c(F)c(F)c4)cc3)cc2)S1` (stereo not given), the growth is 93.4%. Take `CCN(CC)c1ccc2cc(NC(=O)OCCNC(=O)CCNC(=O)[C@H](CC(C)C)NC(=O)C(C)(C)NC(=O)C(C)(C)NC(=O)[C@H](CC(C)C)NC(=O)CCNC(=O)C(C)(C)NC(=O)[C@H](CC(C)C)NC(=O)CCNC(=O)[C@@](C)(CC)NC(=O)[C@H](C)NC(=O)CCNC(=O)C(C)(C)NC(=O)[C@H](C)NC(=O)[C@@H]3CCCN3C(=O)[C@@](C)(CC)NC(=O)[C@H](Cc3ccccc3)NC(=O)C3CCCN3C(=O)C(C)(C)NC(=O)C3CCCN3C(=O)C(C)(C)NC(C)=O)c(=O)oc2c1` (stereo not given in full): the growth is -87.7% (active). `C[n+]1c(-c2ccccc2)c2cc(N)ccc2c2ccccc21`: the growth was 107%. With `C1=C[C@H]2O[C@@H]1c1ccc3[nH]ccc3c12`, the growth is 105%. In the case of `N#C/C(C(=O)c1ccccc1)=C1/C(=O)Nc2ccccc21`, the growth is 101%.

Turning to `CCOC(=O)c1cnc2ccc(Br)cc2c1Nc1cccc(S(N)(=O)=O)c1`, the growth was 93.6%.

For the molecule `N=C(N)c1ccc(-c2ccc(-c3ccc(-c4cccs4)s3)s2)cc1F`, the growth is 75.8%.

With `Cc1ccc(S(=O)(=O)n2cc(C(=O)C(=O)N3CCCCC3)c3ccccc32)cc1`, the growth is 76.3%. `O=C(OCc1ccc2c(Cl)cc(Cl)c(O)c2n1)N1CCNCC1`: the growth was 55.5%.

As to `CCOC(=O)CC(c1ccccc1)C(C#N)c1ccccc1` (stereo not given), the growth is 110%.

As to `COc1ccc2c(c1)C(C)Cc1c(Cl)nc(C)nc1N2C` (stereo not given), the growth is 56.2%.
